Source: PubChem (National Center for Advancing Translational Sciences (NCATS))
D2 antagonist: antagonists of human D2 dopamine receptor; P14416; HEK293 TREx D2 cells, calcium flux, dopamine EC80; inhibition, % at 10 µM; hit rate 2% among 340,000; AID 485344; in the data active = inhibition above about 30%; inactive = below that, where a call was filed
Target sequence (P14416 whole entry, looked up): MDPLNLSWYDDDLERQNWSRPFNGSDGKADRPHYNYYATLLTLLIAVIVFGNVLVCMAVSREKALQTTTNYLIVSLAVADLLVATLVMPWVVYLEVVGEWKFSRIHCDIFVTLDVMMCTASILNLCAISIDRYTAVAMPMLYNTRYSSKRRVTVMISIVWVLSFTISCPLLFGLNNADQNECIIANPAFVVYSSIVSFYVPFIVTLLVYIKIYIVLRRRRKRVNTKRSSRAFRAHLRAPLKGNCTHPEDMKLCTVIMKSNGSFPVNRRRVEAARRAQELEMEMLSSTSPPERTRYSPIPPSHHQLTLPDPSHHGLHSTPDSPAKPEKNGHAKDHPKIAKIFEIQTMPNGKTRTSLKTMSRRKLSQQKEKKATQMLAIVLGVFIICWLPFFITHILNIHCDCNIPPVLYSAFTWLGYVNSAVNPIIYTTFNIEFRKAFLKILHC
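Compounds are added to dye-loaded, induced HEK293 T-REx cells coupled to calcium release via D2; after a 3 min kinetic read an EC80 dopamine stimulus is given and fluorescence is recorded for 3 more min.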
D2 PAM-1: potentiates the human D2 dopamine receptor allosterically; P14416; DiscoveRx D2 beta-arrestin cells, luminescence, 90 min; 100% = 57 uM dopamine signal; potentiation, % (no concentration beside the values); hit rate 0.23% among 360,000; AID 624464; in the data active = potentiation above about 50%; inconclusive = mostly about 30% to 49%
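PathHunter D2 cells, attached overnight at 37 deg C, received compound in DMSO plus dopamine at EC20 (50 nM final) for 90 min at 37 deg C. Beta-arrestin recruitment was read as luminescence after 1 h with detection reagent at ambient temperature.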
D2 ag-1: activates the human D2 dopamine receptor | P14416 | HEK293 T-REx D2 cells, calcium flux agonist mode | activation, % at 2 µM | hit rate 0.53% among 340,000;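 active = activation over 3 SD above normal in the single-dose calcium agonist read, cut at about 30% in these data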
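Agonism is scored from calcium flux in a force-coupled, inducible HEK293 cell line expressing D2, read kinetically for 180 s after compound addition against dopamine controls.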
D2 ag-2: human D2 receptor agonism in beta-arrestin assay; P14416; hit rate 0.084% among 360,000; DiscoveRx PathHunter D2 beta-arrestin, luminescence, 90 min; 100% = 57 uM dopamine signal; activation, % (no concentration beside the values); in the data active = activation above about 40%; inconclusive = between about 15% and that limit
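DiscoveRx PathHunter D2 beta-arrestin cells (2,100/well) attached overnight, then compound-stimulated 90 min at 37 C in HBSS/10 mM HEPES/0.1% Tween-20 buffer; beta-galactosidase complementation read by luminescence after 1 h at ambient temperature. Dopamine 57 uM final (EC100) as control.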
D2 PAM-2: D2 dopamine receptor (human) potentiation | HEK293 T-REx D2, calcium flux, EC20 dopamine potentiation | potentiation, % at 10 µM | hit rate 0.34% among 340,000;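 active = potentiation over 3 SD above the plate norm, cut at about 30% in these data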
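Using a no-wash calcium dye in inducible, force-coupled HEK293 Trex cells expressing D2, we tracked fluorescence each second for 180 s after compound, then for 180 s after EC20 dopamine to detect augmented signalling.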
Each line names hits and unclear results; the compound was inactive in the other large screens; ! = not confirmed by another sample. This is a sample that favours compounds with a hit; in the whole collection about 2.4% have one here.

CN(C)CCCN1C(=O)c2cccc3c([N+](=O)[O-])ccc(c23)C1=O	D2 PAM-1 62.8, D2 ag-2 inconclusive
COc1ccccc1N1CCN(CC(=O)c2c(C)[nH]c3cc(C)ccc23)CC1	D2 antagonist 64
CCc1ccc(N(C(C)=O)C2C=CS(=O)(=O)C2)cc1 (centres undefined)	D2 antagonist 37.2
Cc1ccc(C(=O)Nc2nc(-c3ccccc3)c(-c3ccccc3)o2)cc1	none
CCOC(=O)C1(CCOc2ccccc2)CCN(Cc2ccc(O)c(OCC)c2)CC1	D2 antagonist 39
CC(=O)c1ccccc1OCC(O)CN1CCN(c2ccccn2)CC1 (centres undefined)	none
Cc1ccc(C)n1-c1c(C(=O)NCCCN2CCN(c3ccc(F)cc3)CC2)sc2ncccc12	none (no result: D2 antagonist, D2 PAM-1, D2 ag-1, D2 ag-2)
Cn1c(=O)c2sccc2n2c(CCCC(=O)Nc3ccc(F)cc3F)nnc12	D2 PAM-2 32
NS(=O)(=O)c1ccc(NC(=O)Cc2cccs2)cc1	D2 antagonist 38.6
CC1=CCC(C(=O)O)C(C(=O)NC2CCCCC2)C1 (centres undefined)	D2 antagonist 45
CCOc1ccc(-c2nc(-c3cccnc3)no2)cc1	none
CC1CCCN(S(=O)(=O)c2cc3c4c(c2)CC(=O)N4CCC3)C1 (centres undefined)	none (no result: D2 antagonist, D2 PAM-1, D2 ag-1, D2 ag-2)
CCOC(=O)Cc1cc(=O)n2[nH]c(C)c(-c3ccc(OC)cc3)c2n1	D2 PAM-2 31
Cc1ccc(C)c(N2CCN(CCCNC(=O)Cn3cc4c(n3)CCCCC4)CC2)c1	D2 antagonist 65
Cc1ccc(S(=O)(=O)N2CCOCC2)cc1C(=O)OC(C)C(=O)c1ccccc1 (centres undefined)	D2 antagonist 36.6
COC(=O)CCNCCSc1nnc(-c2ccco2)n1Cc1ccccc1	D2 antagonist 33
CCn1cc(C(=O)N2CCN(c3ccccc3)CC2)c(=O)c2cc(S(=O)(=O)N3CCC(C)CC3)ccc21	none (no result: D2 antagonist, D2 PAM-1, D2 ag-2)
COc1ccc(C(=O)NC2CC3CCCC(C2)N3Cc2ccccc2)c(OC)c1 (centres undefined)	D2 antagonist 86.4
N#CCc1ccc(C(=O)c2ccccc2)s1	D2 antagonist 40.0
CCOC(=O)c1noc2ncnc(Nc3ccc(C)c(F)c3)c12	none (no result: D2 antagonist, D2 PAM-1, D2 ag-2)
CCN(CC)C(=O)c1sc2c(c1C)c(=O)n(-c1ccc(Cl)c(Cl)c1)c(=O)n2Cc1ccccc1C#N	none (no result: D2 antagonist, D2 PAM-1, D2 ag-2, D2 PAM-2)
COc1ccc(NC(=O)C/C(C)=N/NC(=O)CCc2ccccc2)c(OC)c1	D2 antagonist 39.9
Cc1cc(C)n2nnnc2n1	D2 antagonist 38.3
COc1ccc(CCC(C)N2CCC(Oc3ccc(C(=O)N4CCCC4)cc3)CC2)cc1 (centres undefined)	D2 antagonist 30.4
CCc1cccc(CC)c1NC(=O)CCCSc1nc2ccccc2s1	D2 antagonist 30
O=C(NCC(c1ccc2c(c1)OCO2)N1CCN(c2ccccc2)CC1)C(=O)Nc1ccccc1 (centres undefined)	none (no result: D2 antagonist, D2 PAM-1, D2 ag-1, D2 ag-2)
CC(=O)c1ccc(NC(=O)CCc2c(C)nc3c(c2C)c(=O)n(C)c(=O)n3C)cc1	none (no result: D2 antagonist, D2 PAM-1, D2 ag-2)
Cc1ccc(-c2nc(CS(=O)(=O)CC(=O)NCc3cccc(F)c3)c(C)o2)cc1	none (no result: D2 ag-1)
O=C(NCc1cccc(C(F)(F)F)c1)c1csc(COCCO)n1	none (no result: D2 antagonist, D2 ag-1, D2 PAM-2)
COc1cc(NC(=O)c2cccc3c(-c4cnn(C)c4)coc23)cc(OC)c1OC	D2 ag-2 inconclusive (no result: D2 antagonist, D2 ag-1, D2 PAM-2)
CCc1ccc(NCc2cc3cc4c(cc3n(CC(=O)Nc3ccccc3Cl)c2=O)OCO4)cc1	none (no result: D2 antagonist, D2 PAM-1, D2 ag-2)
CCOC(=O)N1CCN(Cc2cccs2)CC1	D2 ag-1 38.2, D2 ag-2 inconclusive
CCOC(=O)/C(N=Nc1ccc2c(c1)OCO2)=C(\C)O	D2 PAM-2 119
NC(N)=NC(N)=Nc1ccc2ccccc2c1	D2 antagonist 32.9
Cc1cc(NC(=O)Cn2ccsc2=N)c([N+](=O)[O-])cc1C	none
O=C(Cc1ccccc1[N+](=O)[O-])NC1CCN(Cc2ccccc2)CC1	D2 antagonist 48
CCCn1cc(S(=O)(=O)c2cc(C)ccc2C)c(=O)c2cc(F)c(N3CCCCCC3)cc21	none (no result: D2 antagonist, D2 PAM-1, D2 ag-1, D2 ag-2)
CN(C)c1ccc(/C=C/C(=O)c2cccnc2)cc1	D2 ag-1 59.1
CC(C)Cn1c(CCCNC(=O)c2ccc(F)cc2)nc2ccccc21	D2 antagonist 31
COc1ccc(NC(=O)CN2CCN(S(=O)(=O)c3ccc(Br)cc3)CC2)c(OC)c1	none
Cc1ccc(NC(=O)COC(=O)c2cccc3c2C(=O)c2ccccc2C3=O)c(C)c1	D2 PAM-1 56
O=C(Nc1ccccc1)Nc1cccc2cccnc12	D2 PAM-2 34
COc1ccccc1C1CCN(Cc2ccccc2)CC1	D2 antagonist 83.2, D2 ag-1 32.1
Cc1ccccc1Cn1c(SCc2ccc(C(=O)NC(C)c3ccccc3)cc2)nc2ccncc21 (centres undefined)	none (no result: D2 antagonist, D2 PAM-1, D2 ag-1, D2 ag-2)
COC(=O)c1scc(-c2ccc(C)cc2)c1S(=O)(=O)Nc1cc(OC)c(OC)c(OC)c1	none (no result: D2 antagonist, D2 PAM-1, D2 ag-2)
Cc1ccc(NC(=O)Cn2c(=O)n(Cc3nc(C)no3)c(=O)c3cc4c(cc32)OCO4)c(C)c1	none (no result: D2 antagonist, D2 PAM-1, D2 ag-2)
CC(C)(C)OC(=O)N1CCC(CNC(=O)c2ccc(F)cc2F)CC1	none
COc1ccc(C(=O)Nc2cccc3c2CCCC3)cc1	none
Cc1cc(NC(=O)CCC(=O)N(Cc2ccco2)C2(C(=O)NC3CCCCC3)CCCCC2)no1	none
COc1cc(CN2CCc3ccccc3C2)ccc1O	none
CC(=O)N1CCc2cc(CNC(=O)Nc3ccc(Br)c(C)c3)ccc21	none (no result: D2 antagonist, D2 PAM-1, D2 ag-2)
COc1ccc2c(C)c(CCC(=O)NCc3ccc(Cl)cc3)c(=O)oc2c1C	none (no result: D2 antagonist, D2 PAM-1, D2 ag-2, D2 PAM-2)
COc1ccccc1NC(=O)C1=C(C)Nc2nc3ccccc3n2C1c1ccccc1Cl (centres undefined)	none (no result: D2 antagonist, D2 PAM-1, D2 ag-1, D2 ag-2)
COc1cc(OC)c(C(=O)NC23CC4CC(CC(C4)C2)C3)cc1OC	D2 PAM-1 65
CCOC(=O)CNC(c1ccccc1)c1cc(Br)ccc1NC(=O)c1ccc(Cl)cc1 (centres undefined)	none (no result: D2 antagonist, D2 PAM-1, D2 ag-2)
c1ccc(CNc2nc3ccccc3n3cnnc23)cc1	D2 PAM-2 41
CC1=C(/C=C/C(C)=C/C=C/C(C)=C/C(=O)Nc2ccc(O)cc2)C(C)(C)CCC1	D2 PAM-1 56!
Cc1ccc(C2CC(=O)N(Cc3ccccc3)c3c2c(C)nn3-c2nc(C)cc(C)n2)cc1 (centres undefined)	none (no result: D2 antagonist, D2 PAM-1, D2 ag-1, D2 ag-2)
OCC1CCCCN1CC(O)COC(c1ccc(F)cc1)c1ccc(F)cc1 (centres undefined)	D2 antagonist 31
CCc1ccc(CNC(=O)c2ccc(Cn3c(=O)c4cccn4c4cccnc43)cc2)cc1	none (no result: D2 antagonist, D2 PAM-1, D2 ag-2)
COc1ccccc1NC(=O)CNC(c1ccccc1)c1ccccc1	D2 antagonist 36.0 (no result: D2 PAM-2)
Cc1cc(C(F)F)n2nc(C(=O)Nc3ccc(F)c(Cl)c3)nc2n1	none (no result: D2 antagonist, D2 PAM-1, D2 ag-2)
O=C(NC1CCc2ccccc21)c1cc(COc2ccc(F)cc2F)on1 (centres undefined)	none
